Source: PubChem
WRN inhibitor: WRN helicase (human) inhibition; WRN helicase unwinding, fluorescent forked duplex, kinetic; Potency, µM (titrated, usually from 114 µM), for inactives: top-dose activity change, negative = inhibition, usual class: inhibitors; 360,000 compounds, 0.46% hits; AID 651768; note: potency is the fitted concentration of half-maximal effect; % is set by controls: 0 for no effect and ±100 for the full control effect; nearly all actives have a fitted effect of over 55% in size
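WRN at 20 nM final preincubated with compound 15 min at room temperature; reaction started with 100 nM fluorophore/quencher forked duplex oligonucleotide and 2 mM ATP final. Unwinding followed kinetically by red fluorescence (ex 525, em 598 nm).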
PI5P4Ka inh: inhibitors of human PI5P4K alpha; P48426; PI5P4Kalpha enzyme, ADP-Glo luminescence, 60 min; stronger effect = lower value; max response, %; 330,000 compounds, 1.2% hits; active = max response of -50% or lower; inconclusive = between -30% and -50%; inactive = -30% or higher; note: value at the top dose of about 77 µM; % is set by controls: 0 for no effect and ±100 for the full control effect
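Human PI5P4Kalpha with substrate in 0.038 M HEPES pH 7.4, 0.28 mM EGTA, 0.1% CHAPS, 5% DMSO; reaction started with 5 microM ATP (final), 60 min at room temperature. ADP formed read by ADP-Glo luminescence.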
POLI inh: blocks human DNA polymerase iota activity; Q9UNA4; Pol iota fluorescent replication assay, 10 min; Potency, µM (doses to about 115 µM), for inactives: top-dose activity, negative = inhibition, most hits filed as inhibitors; 390,000 compounds, 1% hits; AID 588590; note: potency is the fitted concentration of half-maximal effect
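Pol iota at 10 nM preincubated 15 min with compounds at room temperature; reaction started with fluorescent substrate, 50 nM final. Fluorescence read kinetically at 0 and 10 min; buffer-only wells as negative control.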
Pol eta inh: blocks human DNA polymerase eta activity; Q9Y253; 390,000 compounds, 1.2% hits; recombinant Pol eta, fluorescent DNA replication assay; AID 588591; Potency, µM (top dose mostly 114 µM), for the others: at the highest dose activity change, negative = inhibition, actives largely listed as inhibitors; note: potency is the fitted concentration of half-maximal effect; % is set by controls: 0 for no effect and ±100 for the full control effect
Target sequence (Q9Y253 whole entry, looked up): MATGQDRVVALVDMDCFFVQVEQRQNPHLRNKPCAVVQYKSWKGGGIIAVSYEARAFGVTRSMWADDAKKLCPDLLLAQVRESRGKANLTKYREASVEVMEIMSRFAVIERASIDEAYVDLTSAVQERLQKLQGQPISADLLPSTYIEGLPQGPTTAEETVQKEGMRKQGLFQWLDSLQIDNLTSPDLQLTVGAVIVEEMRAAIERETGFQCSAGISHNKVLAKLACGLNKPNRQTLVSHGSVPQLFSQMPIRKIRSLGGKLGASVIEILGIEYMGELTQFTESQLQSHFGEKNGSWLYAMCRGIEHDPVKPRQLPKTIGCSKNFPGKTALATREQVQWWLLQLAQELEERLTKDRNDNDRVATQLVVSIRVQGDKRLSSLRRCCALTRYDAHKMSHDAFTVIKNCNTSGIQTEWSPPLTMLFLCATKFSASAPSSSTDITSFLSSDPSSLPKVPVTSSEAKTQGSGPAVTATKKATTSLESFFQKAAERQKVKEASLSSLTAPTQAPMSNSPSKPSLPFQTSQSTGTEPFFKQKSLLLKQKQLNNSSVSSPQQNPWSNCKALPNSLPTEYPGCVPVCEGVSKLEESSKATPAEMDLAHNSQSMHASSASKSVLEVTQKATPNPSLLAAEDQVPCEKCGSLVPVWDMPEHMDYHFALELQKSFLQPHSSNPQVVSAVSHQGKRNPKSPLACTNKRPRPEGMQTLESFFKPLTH
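Fluorescent replication assay: 50 nM final substrate added after a 15 min room-temperature compound preincubation with 10 nM enzyme. Signal taken at 0 min and again at 10 min.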
Pol beta inh: DNA polymerase beta (human) inhibition. AID 485314. Pol beta primer extension/strand displacement, fluorescence kinetic. 340,000 compounds, 1.3% hits. Potency, µM (top dose mostly 114 µM), without a hit: top-dose activity change, negative = inhibition, most hits filed as inhibitors. P06746; note: potency is the fitted concentration of half-maximal effect; % is set by controls: 0 for no effect and ±100 for the full control effect
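Homogeneous kinetic assay of primer extension and strand displacement by 10 nM Pol beta, preincubated 15 min at room temperature with compound before 50 nM substrate (final) was added. Read at 0 and 10 min; four-parameter Hill fit.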
Pol kappa inh: DNA polymerase kappa (human) inhibition; Q9UBT6; purified Pol kappa, fluorescent DNA synthesis assay, 10 min; Potency, µM (highest dose often 107 µM), inactives show at the top dose activity, negative = inhibition, most hits filed as inhibitors; 400,000 compounds, 0.53% hits; note: potency is the fitted concentration of half-maximal effect; % is set by controls: 0 for no effect and ±100 for the full control effect
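10 nM Pol kappa was preincubated with compounds for 15 min at room temperature. Reaction started with 50 nM (final) substrate. Fluorescence read kinetically at 0 and 10 min.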
The depositor's hits bear a star; ? = inconclusive; nt = no result given; [ ] = dose if it differs, or a comment. Sampled rows, rich in hits. Any-hit rate of the full collection: about 2.8%. Unless noted, calls come from the whole dose curve; as a rule, active = well fitted curve in the direction sought with a large enough effect; inconclusive = small, poorly fitted or top-dose-only effect, or another doubt; inactive = no such curve, though single readings can be large; an effect the other way counts as inactive or inconclusive.

SMILES	WRN inhibitor	PI5P4Ka inh	POLI inh	Pol eta inh	Pol beta inh	Pol kappa inh
CCOC(=O)Cc1cc(=O)n2[nH]c(C)c(-c3ccccc3)c2n1	-11%[57.1 µM]	1	?	5%	?	?
Cc1cc(-c2ccccc2)[nH]c(=O)c1C#N	-3%	0	66%	-15%	29%	-2%
O=C(O)CSc1c2c(nc3cc(C(=O)Nc4ccc(F)c(Cl)c4)ccc13)CCCC2	-6%[11.6 µM]	2	?	50µM*	20%	-10%
COc1ccc(-n2sc3ccc(F)cc3c2=O)cc1	4%	-87*	?	9%	nt	-9%
CCOC(=O)c1ccc2c(c1)C1C=CCC1C(C(=O)O)N2 (stereo unspecified)	nt	nt	nt	nt	4µM*	nt
Cc1ccc(C)c(NC(=O)c2nc(S(=O)(=O)Cc3ccc(F)cc3)ncc2Cl)c1	nt	nt	?	89µM*	32µM*	-6%
O=C(OCCF)N1CCN(/[N+]([O-])=N/Oc2ccc([N+](=O)[O-])cc2[N+](=O)[O-])CC1	nt	nt	-13%	nt	nt	-6%
Cc1ccc(C)c(C(=O)Cn2ncc(Cl)c(Cl)c2=O)c1	-8%	-4	-6%	-11%	4%	-17%
O=C(N/N=C/c1ccco1)c1cccc(N2CCCC2=O)c1	-33%[57.1 µM]	2	?	?	?	-7%
COc1ccc(CCNC(=O)CCCCn2c(=O)c3ccccc3n(Cc3cc(C)ccc3C)c2=O)cc1OC	nt	nt	79µM*	-4%	6%	-5%
C[n+]1ccc(/C=C/c2ccc3ccccc3c2)cc1	nt	nt	nt	nt	nt	-4%[19.4 µM]
CC(=O)Nc1ccccc1C(F)(F)F	5%	0	22%	-12%	3%	-12%
Cc1ccc(OCCC(=O)OCC(=O)Nc2ccc(Cl)cn2)cc1	-13%[57.1 µM]	-15	?	16µM*	-21%	-38%
CC1(C)NC(=O)N(CN2C(=O)NC(C)(C)C2=O)C1=O	5%	nt	-4%	-8%	79µM*	2%
O=c1[nH]c(=O)c2[nH]c(=S)n(-c3ccccc3)c2[nH]1	-2%	-56*	28%	-21%	nt	-3%
CC1Cc2cc(S(=O)(=O)NCc3ccccc3Cl)ccc2N1C(=O)C1CCC1 (stereo unspecified)	nt	nt	-6%	-17%	25%	-20%
CCN(CC)S(=O)(=O)c1ccc(OC)c(NC(=O)/C=C/c2ccco2)c1	-8%	-26	?	79µM*	-21%	-9%
COc1c(C)cccc1C(=O)Nc1ccc(-c2nc3ccccc3s2)c(Cl)c1	nt	nt	-16%	-23%	?	-11%
Cc1ccc(C)c(N2CCN(C(=O)c3ccc(CS(=O)(=O)c4ccccc4C)o3)CC2)c1	-18%	nt	10%	-28%	?	-10%
CCOC(=O)c1c(NC(=O)/C=C/C(=O)O)sc(C)c1-c1ccc(Cl)cc1	-4%[11.6 µM]	-16	?	79µM*	-18%	2%
CCOc1ccc(CNc2nc3nc(C)c(Cc4ccccc4)c(=O)n3[nH]2)cc1	nt	nt	9%	-7%	7%	0%
Nc1nonc1-c1nc2ccccc2n1CC(=O)Nc1ccccc1	-3%	-15	18%	12%	-8%	-16%
CC(C)c1ccc(/C=C2\SC(=S)N(CCC(=O)NCCCn3ccnc3)C2=O)cc1	-11%	6	-28%	-17%	40µM*	?
COc1ccc(/C=N/NC(=O)c2[nH]c3ccc(Br)cc3c2-c2ccccc2)c(C(=O)O)c1OC	?	-16	?	32µM*	?	2%
CC(C)Nc1nc(NCCOc2ccccc2Cl)c2sc(-c3ccccc3)cc2n1	-8%	nt	nt	nt	nt	nt
SMILES	WRN inhibitor	PI5P4Ka inh	POLI inh	Pol eta inh	Pol beta inh	Pol kappa inh
Cc1ccnc(N2C(=O)c3ccccc3C2Nc2cccc(C)c2C)c1 (stereo unspecified)	2%	-2	1%	-17%	-13%	3%
O=C(N/N=C/c1ccc(O)c(O)c1)c1ccc(CSc2cccc3cccnc23)cc1	?	-28	?	3.5µM*	3.2µM*	?
CCCc1nc2oc3cc(OC)ccc3c(=O)c2c(=O)n1Cc1ccco1	-29%	?	?	?	45µM*	-43%
Cc1ccc(NS(=O)(=O)c2cc([N+](=O)[O-])ccc2NNC(=S)Nc2cc(C)ccc2C)c(C)c1	-23%	-20	3%	-10%	2%	0%
CC1CCc2c(sc3ncnc(SCC(=O)Nc4ccc(C(=O)O)cc4)c23)C1 (stereo unspecified)	-34%	-67*	72%	-19%	26%	0%
Cc1nc2ccccc2n1CC(O)Cn1c2ccccc2c2ccccc21 (stereo unspecified)	-18%	nt	100µM*	-15%	-2%	-26%
O=C(Nc1ccccn1)C(=O)Nc1ccccn1	-12%	-20	19%	7%	-11%	11%
CCc1ccc2c(c1)cc(CN(C(=S)Nc1cccc(C)c1)C1CC1)c1nnnn12	-2%[57.1 µM]	nt	100µM*	2%	2%	-14%
CCCCCCCCCCOc1cc2c(=O)c(C(=O)OCC)c[nH]c2cc1OCC	nt	nt	nt	nt	nt	4%[19.4 µM]
O=C(CN1C(=O)CC(c2ccc(F)cc2)=Nc2ccccc21)NCc1ccccc1Cl	nt	nt	-10%	2%	1%	0%
COc1cccc(-c2cnc3c(NC=O)cc(-c4ccccc4)cn23)c1	-7%[57.1 µM]	?	nt	nt	nt	nt
O=C1/C(=C\c2ccco2)SC(=S)N1c1ccc(O)cc1	-8%	-11	?	-12%	20µM*	-24%
Cc1ccc2c(c1)-c1onc(C(=O)N3CCN(c4cccc(C)c4C)CC3)c1CO2	nt	nt	19%	1%	-8%	-6%
O=C(COC(=O)c1ccc([N+](=O)[O-])s1)NC(=O)NCc1ccccc1	-12%	5	?	-7%	7.9µM*	-19%
CCCC(=O)Nc1nnc(SCC(=O)NC2CC2)s1	0%	2	58%	-16%	-2%	1%
O=C(N/N=C1/CC2CCC1C2)c1cc2ccccc2cc1O (stereo unspecified)	-9%	-56*	6%	-4%	-24%	-9%
COc1ccc(-n2nnnc2SCC(=O)NC2CC2)cc1	-2%	3	4%	89µM*	nt	4%
